Experimental data: PubChem BioAssay (NCATS)
Several values for one entry are separate records, joined by “and”; a condition that tells them apart may be missing. Identical values can stand only once. Inconclusive results are not listed. Activity calls are given as the source filed them. Unless noted, calls come from the whole dose curve; as a rule, active = well fitted curve in the direction sought with a large enough effect; inconclusive = small, poorly fitted or top-dose-only effect, or another doubt; inactive = no such curve, though single readings can be large; an effect the other way counts as inactive or inconclusive.

Experiments:
[1] = target: Beta-2 adrenergic receptor (Homo sapiens) (UniProt P07550); test: qHTS validation assay of beta-arrestin-biased ligands of beta2-adrenergic receptor (AID 485366); note: 0% is about no effect
In short: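 Values derive from curve-fitted %Activity of a luminescent beta-arrestin recruitment reporter; compounds tested up to 46 microM on Tango cells for 18 hr at 37 degrees C, 5% CO2.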

[2] = Quantitative high throughput screen for delayed death inhibitors of the malarial parasite plastid, 96 hour incubation (AID 488745); note: nearly all actives have a fitted effect of over 70% in size; note: potency is the fitted concentration of half-maximal effect
In short: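 P. falciparum carrying an integrated firefly luciferase reporter, grown in erythrocytes (2% hematocrit, 0.1% parasitemia final) in RPMI 1640/0.5% Albumax, was exposed to compound for 96 h (two generations) at 37 C, 5% CO2. Luminescence decrease indicated growth inhibition.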

[3] = Quantitative high throughput screen for delayed death inhibitors of the malarial parasite plastid, 48 hour incubation (AID 488752); note: nearly all actives have a fitted effect of over 65% in size; note: potency is the fitted concentration of half-maximal effect
In short: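 Erythrocytes infected with P. falciparum carrying an integrated firefly luciferase reporter (2% hematocrit, 0.1% parasitemia final) were exposed to compounds in RPMI 1640/0.5% Albumax for 48 h at 37 C, 5% CO2. Growth inhibition was scored as reduced luminescence.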

[4] = target: Thioredoxin reductase 1, cytoplasmic (Rattus norvegicus) (UniProt O89049); test: qHTS Assay for Substrates of Mammalian Selenoprotein Thioredoxin Reductase 1 (TrxR1) (AID 488772);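 note: NADPH fluorescence in the first read after selenite addition and not the 8 min delta; series mostly up to about 57 µM; 0% is about no effect; a drop in NADPH fluorescence below the no-compound background marks a TrxR1 substrate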
In short: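 Quantitative HTS in Tris-HCl buffer at pH 7.5 with EDTA and Tween-20, using rat TrxR1, 400 uM NADPH and 400 uM selenite (final). A fall in initial NADPH fluorescence relative to background marked substrate behaviour.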

[5] = target: Thioredoxin reductase 1, cytoplasmic (Rattus norvegicus) (UniProt O89049); test: qHTS Assay for Inhibitors of Mammalian Selenoprotein Thioredoxin Reductase 1 (TrxR1) (AID 488773); conditions: Potency: inhibition;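 note: drop in NADPH fluorescence over an 8 min run after selenite addition; series mostly up to about 57 µM; % is set by controls: 0 for no effect and ±100 for the full control effect; nearly all actives have a fitted effect of over 40% in size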
In short: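 Steps: enzyme (90 nM) plus NADPH (400 uM final), 5 min at ~22 deg C; compound added, 15 min; selenite (400 uM final) added; fluorescence followed for 8 min. Concentration-response curves derived from the normalized delta values.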

[6] = target: Flap endonuclease 1 (Homo sapiens) (UniProt P39748); test: qHTS Validation Assay for the Inhibitors of Human Flap endonuclease 1 (FEN1) (AID 488816); note: % is set by controls: 0 for no effect and ±100 for the full control effect
In short: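 FEN1, dispensed as a 10 nM reagent, was preincubated with pin-transferred compounds for 15 min at room temperature before substrate was added (50 nM final). Plates were read at 0 and 15 min, and a four-parameter Hill equation was fitted to the concentration-response data.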

[7] = target: M-phase phosphoprotein 8 (Homo sapiens) (UniProt Q99549); test: qHTS Validation Assay for Inhibitors for MPP8 Chromodomain Interactions with Methylated Histone Tails (AID 488949);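 note: AlphaScreen signal from MPP8 chromodomain bound to biotinylated H3K9me3 peptide; top concentration of the series differs between compounds; % is set by controls: 0 for no effect and ±100 for the full control effect; nearly all actives have a fitted effect of over 55% in size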
In short: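 AlphaScreen proximity signal from streptavidin donor and Ni-chelate acceptor beads (10 ug/mL each) reported binding of MPP8 to trimethyl-K9 H3(1-18) peptide, both at 50 nM. The complex formed 30 min before a 30 min compound exposure at room temperature, in PBS pH 7.4.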

[8] = target: Chromobox protein homolog 1 (Homo sapiens) (UniProt P83916); test: qHTS Validation Assay for Inhibitors of HP1-beta Chromodomain Interactions with Methylated Histone Tails (AID 488953); note: nearly all actives have a fitted effect of over 50% in size; note: potency is the fitted concentration of half-maximal effect
In short: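 HP1-beta (50 nM) was preincubated 30 min at room temperature with biotinylated H3(1-18)K9me3 peptide (50 nM) in PBS pH 7.4, 0.01% Tween-20, then with compounds 30 min. AlphaScreen signal was read after streptavidin donor/nickel chelate acceptor beads (10 ug/mL final).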

[9] = target: Methanococcus maripaludis chaperonin (MmCpn) (UniProt Q6LX38); test: High-Throughput Screening for Modulators of Cytosolic Chaperonin Activity: MmCpn Primary Screen (AID 488978);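 note: 50 nM MmCpn enzyme hydrolysing 30 µM ATP at 37 °C; 0% is about no effect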
In short: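 ATPase activity of 50 nM MmCpn was assayed with 30 uM ATP, 10 minutes at 37C, after a 5 min compound preincubation at room temperature. ADP production was read as HTRF emission at 590 and 665 nm.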

[10] = target: Transient receptor potential cation channel subfamily V member 1 (Homo sapiens) (UniProt Q8NER1); test: HTS Assay for Compounds that Act as Enhancers of the Vanilloid Receptor 1 (AID 488979); note: 0% is about no effect
In short: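 TRPV1-expressing cells loaded with Fluo-8 calcium dye; compounds added and calcium influx read kinetically for 3 min (agonist phase), then capsaicin at EC20 added and read 2 min more for enhancement. Fluorescence ex 480/em 520 nm.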

[11] = target: Thyrotropin receptor (Homo sapiens) (UniProt P16473); test: qHTS Assay for Antagonists of the Thyroid Stimulating Hormone Receptor (AID 488980); note: series mostly up to about 58 µM; 0% is about no effect
In short: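 Inhibition of cAMP raised by EC80 TSH (4 nM final) was read by HTRF, with lysate cAMP competing against cAMP-d2 for cryptate antibody after 30 min at room temperature. The cells were transfected HEK293 held in phosphodiesterase inhibitor RO 20-1724 at 70 uM.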

[12] = target: D(1A) dopamine receptor (Homo sapiens) (UniProt P21728); test: HTS Assay for Allosteric Agonists of the Human D1 Dopamine Receptor: Primary Screen for Agonists (AID 488981); note: 0% is about no effect
In short: (§1)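 Tetracycline-induced HEK293 T-REx cells force-coupled to calcium signalling were incubated overnight at 30 C and dye-loaded at room temperature. Calcium flux over 180 s after compound addition flagged agonists; a further 180 s read after EC20 dopamine flagged potentiators.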

[13] = target: D(1A) dopamine receptor (Homo sapiens) (UniProt P21728); test: HTS Assay for Allosteric Agonists of the Human D1 Dopamine Receptor: Primary Screen for Antagonists (AID 488983);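 note: calcium flux response to an EC80 dopamine challenge measured with no-wash dye; nearly all actives have a fitted effect of over 65% in size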; note: potency is the fitted concentration of half-maximal effect
In short: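 Tetracycline-induced HEK293 T-REx cells expressing force-coupled D1 were plated overnight at 30 C, dye-loaded for calcium, and read kinetically. Compounds were pinned in, then an EC80 dopamine challenge followed after 180 s to reveal antagonism.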

[14] = Validation screen for small molecules that induce genotoxicity in human embryonic kidney (HEK293T) cells expressing luciferase-tagged ELG1 (AID 493106); note: 0% is about no effect
In short: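 HEK293T cells expressing luciferase-tagged ELG1 were exposed to compound or DMSO vehicle for 16 hr at 37 °C, 5% CO2. Genotoxic stress raises ELG1 levels, so increased luciferase signal after ONE-Glo addition and 30 min at room temperature marks hits.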

[15] = target: Thyrotropin-releasing hormone receptor (Homo sapiens) (UniProt P34981); test: qHTS for Small Molecule Agonists and Allosteric Enhancers of Human TRH Receptor: Validation Screen for Agonists (AID 493127;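 active = calcium activation more than 3 SD above the typical response in the agonist read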;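 note: intracellular calcium rise by fluo-8 fluorescence before TRH EC20 addition; 0% is about no effect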); conditions: TRH receptor agonist cell assay; at 2 µM; stronger effect = higher value
In short: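 TRHR-expressing cells were plated overnight in serum-containing medium, then loaded with fluo-8 calcium dye at room temperature for 30 min–1.5 h. After a 10 s baseline, compound was pin-transferred and calcium fluorescence (ex 480/em 530) read kinetically for agonist response.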

[16] = Nrf2 qHTS screen for inhibitors: Validation (AID 493153; active = well fitted inhibition curve with a large enough effect in the main read-out, with a control signal flat, not every such curve was filed as active; note: potency is the fitted concentration of half-maximal effect); conditions: Potency: luciferase luminescence; viability change: measured here: cytotoxicity max response
In short: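 A549 cells carrying an ARE-driven firefly luciferase reporter, in 5% FBS OPTI-MEM, were treated with compounds in concentration-response for 18-24 h at 37°C. Viability was read by CellTiter-Fluor fluorescence, then Nrf2 activity by luciferase luminescence.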

[17] = qHTS for Inhibitors of Cell Surface uPA Generation: Validation Assay (AID 493164);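 note: RAW 264.7 macrophage cells exposed to compound for 18 h; 0% is about no effect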
In short: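 RAW 264.7, 4000 cells/well, o/n plating; cpd 7-pt 1:5 dilution 2.45 nM–38.3 uM final; 18 h, 37 C/5% CO2; ATP-Lite, 5 s luminescence exposure.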

[18] = target: ATP-dependent 6-phosphofructokinase (Trypanosoma brucei brucei) (UniProt O15648); test: qHTS Validation Assay to Find Inhibitors of T. brucei phosphofructokinase (AID 485368); note: potency is the fitted concentration of half-maximal effect
In short: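 Enzyme reaction in triethanolamine buffer pH 8.0 with 5 mM MgCl2, 0.01% Tween20 and 0.1% BSA; PFK 1.25 nM, F6P 0.5 mM, ATP 0.1 mM, 45 min RT. ADP quantified by ADP-Glo.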

[19] = target: D(1A) dopamine receptor (Homo sapiens) (UniProt P21728); test: HTS Assay for Allosteric Agonists of the Human D1 Dopamine Receptor: Primary Screen for Potentiators (AID 488982); note: 0% is about no effect
In short: as §1

[20] = target: ATP-dependent 6-phosphofructokinase (Trypanosoma brucei brucei) (UniProt O15648); test: qHTS Assay to Find Inhibitors of T. brucei phosphofructokinase: hit validation (AID 492961);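 note: luminescence reports ADP formed as PFK phosphorylates fructose-6-phosphate with ATP; series mostly up to about 51 µM; % is set by controls: 0 for no effect and ±100 for the full control effect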
In short: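 Reaction: 0.1 M triethanolamine pH 8.0, 5 mM MgCl2, F6P 0.5 mM, ATP 0.1 mM, PFK 1.25 nM, 45 min RT. Read-out: ADP-Glo luminescence. Analysis: concentration-response fits, classed by r2 and efficacy.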

Sequence of ATP-dependent 6-phosphofructokinase (Trypanosoma brucei brucei) (O15648 whole entry, looked up): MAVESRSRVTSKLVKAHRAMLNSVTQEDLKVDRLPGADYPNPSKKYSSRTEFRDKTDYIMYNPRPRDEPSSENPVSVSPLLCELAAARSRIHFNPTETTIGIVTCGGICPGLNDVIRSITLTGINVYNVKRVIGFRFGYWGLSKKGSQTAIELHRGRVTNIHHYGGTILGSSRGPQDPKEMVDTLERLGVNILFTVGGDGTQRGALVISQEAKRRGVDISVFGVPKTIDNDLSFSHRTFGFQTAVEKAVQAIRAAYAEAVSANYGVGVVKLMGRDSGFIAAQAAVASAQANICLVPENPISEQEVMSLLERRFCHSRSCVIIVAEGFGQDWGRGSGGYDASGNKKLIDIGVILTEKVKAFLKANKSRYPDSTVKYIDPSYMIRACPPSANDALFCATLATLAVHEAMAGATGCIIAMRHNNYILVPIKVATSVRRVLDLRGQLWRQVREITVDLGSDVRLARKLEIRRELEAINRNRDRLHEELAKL
Sequence of D(1A) dopamine receptor (Homo sapiens) (P21728 whole entry, looked up): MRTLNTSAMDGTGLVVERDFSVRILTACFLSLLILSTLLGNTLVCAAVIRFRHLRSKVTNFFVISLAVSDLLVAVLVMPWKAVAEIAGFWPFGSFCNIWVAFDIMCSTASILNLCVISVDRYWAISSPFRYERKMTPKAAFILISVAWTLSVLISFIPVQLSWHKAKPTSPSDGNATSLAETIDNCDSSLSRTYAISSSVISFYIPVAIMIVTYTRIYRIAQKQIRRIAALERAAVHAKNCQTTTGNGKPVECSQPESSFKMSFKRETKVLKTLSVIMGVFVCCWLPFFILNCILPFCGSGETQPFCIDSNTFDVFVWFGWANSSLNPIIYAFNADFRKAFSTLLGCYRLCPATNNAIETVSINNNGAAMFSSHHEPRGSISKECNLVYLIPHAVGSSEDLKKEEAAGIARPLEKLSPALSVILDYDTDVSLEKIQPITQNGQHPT
Sequence of Chromobox protein homolog 1 (Homo sapiens) (P83916 whole entry, looked up): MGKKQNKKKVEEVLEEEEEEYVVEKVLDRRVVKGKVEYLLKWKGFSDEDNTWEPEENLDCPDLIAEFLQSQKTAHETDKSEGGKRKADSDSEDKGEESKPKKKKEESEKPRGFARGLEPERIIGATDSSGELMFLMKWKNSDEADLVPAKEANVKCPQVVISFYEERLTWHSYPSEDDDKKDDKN
Sequence of M-phase phosphoprotein 8 (Homo sapiens) (Q99549 whole entry, looked up): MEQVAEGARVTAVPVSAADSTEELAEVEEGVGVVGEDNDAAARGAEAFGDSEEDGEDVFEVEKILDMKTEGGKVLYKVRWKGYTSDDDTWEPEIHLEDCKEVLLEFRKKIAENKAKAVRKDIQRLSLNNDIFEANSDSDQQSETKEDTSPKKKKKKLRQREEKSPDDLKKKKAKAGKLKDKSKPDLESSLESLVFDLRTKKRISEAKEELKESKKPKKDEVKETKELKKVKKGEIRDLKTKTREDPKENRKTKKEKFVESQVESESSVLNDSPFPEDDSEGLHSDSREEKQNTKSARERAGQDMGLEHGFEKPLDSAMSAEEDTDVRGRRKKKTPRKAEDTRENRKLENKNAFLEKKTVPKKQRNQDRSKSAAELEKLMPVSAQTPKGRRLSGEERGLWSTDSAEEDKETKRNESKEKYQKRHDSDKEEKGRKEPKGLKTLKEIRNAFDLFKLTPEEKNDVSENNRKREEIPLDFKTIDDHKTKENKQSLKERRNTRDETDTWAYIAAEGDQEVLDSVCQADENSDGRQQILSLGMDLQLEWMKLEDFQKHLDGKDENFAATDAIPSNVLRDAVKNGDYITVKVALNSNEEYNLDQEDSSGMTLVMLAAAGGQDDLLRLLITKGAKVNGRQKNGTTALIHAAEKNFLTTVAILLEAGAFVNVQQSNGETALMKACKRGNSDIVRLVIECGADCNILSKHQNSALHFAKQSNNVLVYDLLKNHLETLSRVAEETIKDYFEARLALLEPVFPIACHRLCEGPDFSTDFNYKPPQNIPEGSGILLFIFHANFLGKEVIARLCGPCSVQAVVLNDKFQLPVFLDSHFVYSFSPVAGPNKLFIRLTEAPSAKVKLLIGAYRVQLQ
Sequence of Beta-2 adrenergic receptor (Homo sapiens) (P07550 whole entry, looked up): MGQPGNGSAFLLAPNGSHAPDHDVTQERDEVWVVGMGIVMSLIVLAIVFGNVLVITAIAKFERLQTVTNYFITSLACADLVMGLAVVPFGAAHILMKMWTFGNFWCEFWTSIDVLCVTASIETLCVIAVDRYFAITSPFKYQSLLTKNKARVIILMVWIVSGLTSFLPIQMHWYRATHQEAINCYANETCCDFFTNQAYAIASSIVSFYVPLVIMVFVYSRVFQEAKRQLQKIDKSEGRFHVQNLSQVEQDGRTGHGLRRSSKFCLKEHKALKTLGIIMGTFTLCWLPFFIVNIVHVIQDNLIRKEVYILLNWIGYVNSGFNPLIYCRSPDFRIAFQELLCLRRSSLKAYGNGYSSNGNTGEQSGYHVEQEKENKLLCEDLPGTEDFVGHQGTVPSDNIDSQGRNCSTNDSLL
Sequence of Thioredoxin reductase 1, cytoplasmic (Rattus norvegicus) (O89049 whole entry, looked up): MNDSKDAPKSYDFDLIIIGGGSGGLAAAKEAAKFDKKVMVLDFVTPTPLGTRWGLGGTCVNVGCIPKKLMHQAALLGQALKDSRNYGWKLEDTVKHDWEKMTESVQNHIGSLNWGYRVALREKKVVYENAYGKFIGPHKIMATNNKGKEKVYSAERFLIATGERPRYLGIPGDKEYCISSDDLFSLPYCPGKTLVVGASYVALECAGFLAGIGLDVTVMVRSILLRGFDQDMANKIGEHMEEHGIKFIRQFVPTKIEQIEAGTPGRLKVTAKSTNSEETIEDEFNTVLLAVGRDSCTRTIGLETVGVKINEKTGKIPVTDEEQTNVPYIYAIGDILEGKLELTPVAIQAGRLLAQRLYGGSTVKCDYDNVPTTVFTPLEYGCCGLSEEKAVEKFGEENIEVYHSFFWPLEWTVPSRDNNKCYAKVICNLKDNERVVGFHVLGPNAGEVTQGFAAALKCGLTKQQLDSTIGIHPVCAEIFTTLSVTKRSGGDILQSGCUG
Sequence of Flap endonuclease 1 (Homo sapiens) (P39748 whole entry, looked up): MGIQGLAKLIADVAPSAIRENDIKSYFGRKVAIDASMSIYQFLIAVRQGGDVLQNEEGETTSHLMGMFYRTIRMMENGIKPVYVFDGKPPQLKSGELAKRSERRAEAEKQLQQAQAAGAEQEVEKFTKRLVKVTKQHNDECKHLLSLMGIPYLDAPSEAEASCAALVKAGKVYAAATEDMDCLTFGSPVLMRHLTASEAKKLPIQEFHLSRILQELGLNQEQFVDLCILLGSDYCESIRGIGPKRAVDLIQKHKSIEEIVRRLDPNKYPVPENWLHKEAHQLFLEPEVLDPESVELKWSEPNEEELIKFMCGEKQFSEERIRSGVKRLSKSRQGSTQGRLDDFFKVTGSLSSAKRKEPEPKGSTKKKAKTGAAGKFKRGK
Sequence of Methanococcus maripaludis chaperonin (MmCpn) (Q6LX38 1-543): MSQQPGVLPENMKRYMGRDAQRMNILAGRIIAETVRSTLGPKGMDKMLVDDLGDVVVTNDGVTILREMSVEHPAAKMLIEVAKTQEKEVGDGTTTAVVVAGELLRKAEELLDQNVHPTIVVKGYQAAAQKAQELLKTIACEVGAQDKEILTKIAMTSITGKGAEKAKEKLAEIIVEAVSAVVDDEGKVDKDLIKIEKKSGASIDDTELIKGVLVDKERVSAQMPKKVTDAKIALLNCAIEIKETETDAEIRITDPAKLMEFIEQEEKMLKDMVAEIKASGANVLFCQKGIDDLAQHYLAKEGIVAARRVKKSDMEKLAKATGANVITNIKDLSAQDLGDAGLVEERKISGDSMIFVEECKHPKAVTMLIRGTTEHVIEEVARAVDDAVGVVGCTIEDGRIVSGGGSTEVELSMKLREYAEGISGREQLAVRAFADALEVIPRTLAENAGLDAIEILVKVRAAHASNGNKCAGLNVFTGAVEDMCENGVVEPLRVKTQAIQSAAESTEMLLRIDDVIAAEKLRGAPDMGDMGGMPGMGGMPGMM
Sequence of Thyrotropin receptor (Homo sapiens) (P16473 whole entry, looked up): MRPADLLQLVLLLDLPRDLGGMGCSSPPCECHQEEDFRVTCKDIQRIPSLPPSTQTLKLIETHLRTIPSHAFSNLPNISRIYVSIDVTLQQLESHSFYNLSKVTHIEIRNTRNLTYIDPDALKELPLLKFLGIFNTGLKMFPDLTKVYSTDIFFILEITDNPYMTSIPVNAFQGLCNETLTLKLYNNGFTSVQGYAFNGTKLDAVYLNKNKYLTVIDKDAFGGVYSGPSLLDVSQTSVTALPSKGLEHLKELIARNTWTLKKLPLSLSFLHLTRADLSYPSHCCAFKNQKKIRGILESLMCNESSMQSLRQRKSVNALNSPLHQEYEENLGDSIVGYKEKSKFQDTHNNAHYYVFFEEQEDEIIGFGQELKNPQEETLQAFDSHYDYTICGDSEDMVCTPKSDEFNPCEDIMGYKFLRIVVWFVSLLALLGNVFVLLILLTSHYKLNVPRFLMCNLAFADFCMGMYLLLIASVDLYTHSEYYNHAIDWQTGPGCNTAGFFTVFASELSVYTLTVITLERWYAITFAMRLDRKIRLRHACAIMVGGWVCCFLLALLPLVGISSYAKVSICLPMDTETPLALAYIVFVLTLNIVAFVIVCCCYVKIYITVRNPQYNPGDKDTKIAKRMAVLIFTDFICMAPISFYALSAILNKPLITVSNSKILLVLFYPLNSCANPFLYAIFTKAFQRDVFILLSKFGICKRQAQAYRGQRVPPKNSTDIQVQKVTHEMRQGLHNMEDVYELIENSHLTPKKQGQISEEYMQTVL
Sequence of Thyrotropin-releasing hormone receptor (Homo sapiens) (P34981 whole entry, looked up): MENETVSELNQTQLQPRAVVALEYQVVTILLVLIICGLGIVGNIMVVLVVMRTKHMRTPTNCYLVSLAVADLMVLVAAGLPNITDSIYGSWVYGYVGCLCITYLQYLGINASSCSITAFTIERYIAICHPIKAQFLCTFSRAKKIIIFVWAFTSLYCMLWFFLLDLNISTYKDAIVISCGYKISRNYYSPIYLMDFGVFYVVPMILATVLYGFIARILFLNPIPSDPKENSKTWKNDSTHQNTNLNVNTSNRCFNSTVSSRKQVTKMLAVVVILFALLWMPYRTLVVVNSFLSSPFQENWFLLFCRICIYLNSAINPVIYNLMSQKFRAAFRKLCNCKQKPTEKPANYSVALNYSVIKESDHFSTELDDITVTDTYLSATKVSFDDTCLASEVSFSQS

NCC(CC(=O)O)c1ccc(Cl)cc1 (configuration not stated)
12.6%: viability change [16]
active: Potency [16] 9.2 µM
inactive: outcome [1] | Potency [2] | Potency [3] | outcome [4] | Potency [5] | Potency [6] | Potency [7] | Potency [8] | outcome [9] | outcome [10] | outcome [11] | Potency [12] | Potency [13] | Potency [14] | activation [15] 0.125% | outcome [17]

CN1C[C@H](CNC(=O)OCc2ccccc2)C[C@@H]2c3cccc4c3c(cn4C)C[C@H]21
active: Potency [2] 3.29 µM | Potency [3] 7.38 µM | Potency [8] 44.7 µM | Potency [13] 0.447 µM
inactive: outcome [1] | Potency [18] | outcome [4] | Potency [5] | Potency [6] | Potency [7] | outcome [9] | outcome [11] | Potency [12] | Potency [19] | Potency [14] | activation [15] 7.38% | outcome [17]

Cc1cccc(C)c1NC1=NCCCS1
inactive: outcome [1] | Potency [18] | Potency [3] | outcome [4] | Potency [5] | Potency [7] | Potency [8] | outcome [9] | outcome [10] | outcome [11] | Potency [12] | Potency [19] | Potency [13] | Potency [14] | activation [15] 0.688% | Potency [16] | outcome [17]
-1.16%: viability change [16]

CC(O)(CS(=O)(=O)c1ccc(F)cc1)C(=O)Nc1ccc(C#N)c(C(F)(F)F)c1 (configuration not stated)
-8.54%: viability change [16]
inactive: outcome [1] | Potency [18] | outcome [4] | Potency [5] | Potency [6] | Potency [7] | Potency [8] | outcome [9] | Potency [12] | Potency [19] | Potency [13] | Potency [14] | Potency [16] | outcome [17]

NN=C(N)N
4.74% and 3.63%: viability change [16]
inactive: outcome [1] | Potency [18] | Potency [2] | Potency [3] | outcome [4] | Potency [5] | Potency [6] | Potency [7] | Potency [8] | outcome [9] | outcome [10] | Potency [12] | Potency [19] | Potency [13] | outcome [20] | Potency [14] | Potency [16] | outcome [17]

Cc1ncc(CNC(=O)N(CCCl)N=O)c(N)n1
inactive: outcome [1] | Potency [18] | Potency [2] | Potency [3] | outcome [4] | Potency [5] | Potency [6] | Potency [7] | Potency [8] | outcome [9] | outcome [10] | outcome [11] | Potency [12] | Potency [19] | Potency [13] | Potency [14] | activation [15] 1.5% | outcome [17]

c1ccc(C2CC2)c(OCC2=NCCN2)c1
inactive: outcome [1] | Potency [18] | Potency [2] | Potency [3] | outcome [4] | Potency [5] | Potency [6] | Potency [7] | outcome [9] | outcome [10] | outcome [11] | Potency [12] | Potency [19] | Potency [13] | Potency [14] | activation [15] 0.562% | Potency [16] | outcome [17]
5.58%: viability change [16]

COc1ccc(C(CN(C)C)C2(O)CCCCC2)cc1 (configuration not stated)
3.45%: viability change [16]
inactive: outcome [1] | outcome [4] | Potency [5] | Potency [6] | Potency [7] | Potency [8] | outcome [9] | Potency [12] | Potency [19] | Potency [13] | outcome [20] | Potency [14] | Potency [16] | outcome [17]
active: Potency [18] 5.36 µM

CC(CCc1ccccc1)NC(C)C(O)c1ccc(O)cc1 (configuration not stated)
inactive: outcome [1] | Potency [18] | Potency [2] | Potency [3] | outcome [4] | Potency [5] | Potency [6] | Potency [7] | Potency [8] | outcome [9] | outcome [11] | Potency [12] | Potency [19] | Potency [14] | Potency [16] | outcome [17]
-10.8%: viability change [16]
